Measurements from PubChem BioAssay (Tox21).
Records with an inconclusive call do not appear. Activity calls are given as the source filed them. Unless noted, calls come from the whole dose curve; as a rule, active = well fitted curve in the direction sought with a large enough effect in the repeat runs; inconclusive = weak or mixed curves; inactive = no such curve, though single readings can be large; an effect the other way counts as inactive or inconclusive.

Tests used:
[1] = qHTS assay to identify small molecule agonists of the hypoxia (HIF-1) signaling pathway - cell viability counter screen (AID 1224844; calls by dose curve; note: nearly all actives have a fitted effect of over 50% in size)
In short: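 Cytotoxicity was measured in parallel with the HRE-driven beta-lactamase readout: after 17 hrs of compound exposure at 37C, HRE-bla ME-180 cells received CellTiter-Glo and luminescence was recorded 30 min later.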

[2] = qHTS assay to identify small molecule agonists of H2AX (AID 1224845; active = well fitted activation curve with a large enough effect in the signal ratio in the repeat runs, not every such curve was filed as active; the % refers to the signal ratio)
In short: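 Wild-type CHO-K1 cells plated overnight, then exposed 3 hr at 37C to compounds at 15 concentrations (0.76% DMSO). Lysed, then HTRF anti-pH2AX(S139)-cryptate/anti-H2AX-d2 detection after 24 hr at room temperature; emissions 665 and 620 nm.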

[3] = qHTS assay to identify small molecule agonists of the hypoxia (HIF-1) signaling pathway (AID 1224846; active = well fitted activation curve with a large enough effect in the signal ratio in the repeat runs, not every such curve was filed as active; the % refers to the signal ratio)
In short: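 Compounds from the Tox21 10K library, dissolved in DMSO, are tested for induction of a hypoxia response element–controlled beta-lactamase reporter in ME-180 cells. Exposure lasts 17 hrs at 37C after a 5 hr settling period, followed by CCF4-AM FRET substrate.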

[4] = qHTS assay to identify small molecule agonists of H2AX - cell viability counter screen (AID 1224847; calls by dose curve; note: top concentration of the series differs between compounds; nearly all actives have a fitted effect of over 30% in size)
In short: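 Viability of CHO-K1 (wild type) cells after 3 hr compound exposure was measured by CellTiter-Glo luminescence.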

[5] = qHTS assay to identify small molecule agonists of the estrogen related receptor (ERR) signaling pathway from Tox21 library (AID 1224849; calls by dose curve; note: nearly all actives have a fitted effect of over 15% in size); settings: ERR reporter cell line, ONE-Glo luciferase, 18 h; at 92.4 µM (top of the series) unless noted
In short: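 Cells carrying the ERR reporter were plated and allowed to settle for 6 h, exposed to library compounds for 18 h at 37 C, then lysed with ONE-Glo and luminescence measured.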

[6] = qHTS RealTime-Glo MT Cell Viability Assay in HepG2 cells - 24 hour (AID 1224867); note: nearly all actives have a fitted effect of over 50% in size
In short: (§1)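 Viability was tracked continuously by NanoLuc luminescence from prosubstrate reduced by living HepG2 cells, at successive time points over 40 h of compound exposure. Cells with reagent were preincubated 5 h at 37 °C before compound addition.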

[7] = qHTS RealTime-Glo MT Cell Viability Assay in HEK293 cells - 32 hour (AID 1224868); note: top concentration of the series differs between compounds; nearly all actives have a fitted effect of over 50% in size
In short: (§2)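 Viability tracked continuously by luminescence as live cells reduce a prosubstrate for NanoLuc; HEK293 cells preincubated 5 h, compound-treated at 37 C, and read at 0, 8, 16, 24, 32 and 40 h.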

[8] = A CellTox Green Cytotoxicity Assay to monitor cytotoxicity in HEK293 cells - 0 hour (AID 1224869); note: nearly all actives have a fitted effect of over 50% in size
In short: (§3)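 Cells (HEK293, 600/well) and dye reagent are dispensed together. After 5 h at 37 C, 23 nL compound is pinned in. Plates stay at 37 C for 40 h with fluorescence read at 0h, 8h, 16h, 24h, 32h and 40h.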

[9] = qHTS RealTime-Glo MT Cell Viability Assay in HepG2 cells - 40 hour (AID 1224870); note: nearly all actives have a fitted effect of over 50% in size
In short: (§4)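 HepG2 cells mixed with RealTime-Glo MT reagents (NanoLuc plus cell-permeant prosubstrate) were seeded at 600 cells/well, incubated 5 h at 37 C/5% CO2, then pinned with compounds in DMSO; nonlytic luminescence tracked viability during 40 h treatment.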

[10] = A CellTox Green Cytotoxicity Assay to monitor cytotoxicity in HEK293 cells - 40 hour (AID 1224871); note: nearly all actives have a fitted effect of over 45% in size
In short: as §3

[11] = qHTS RealTime-Glo MT Cell Viability Assay in HEK293 cells - 16 hour (AID 1224872)
In short: as §2

[12] = qHTS RealTime-Glo MT Cell Viability Assay in HepG2 cells - 8 hour (AID 1224873); note: nearly all actives have a fitted effect of over 55% in size
In short: as §4

[13] = qHTS RealTime-Glo MT Cell Viability Assay in HEK293 cells - 40 hour (AID 1224874); settings: RealTime-Glo luminescence; max response: stronger effect = lower value; note: nearly all actives have a fitted effect of over 50% in size
In short: (§5)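 Real-time viability in HEK293: signal arises when living cells convert a prosubstrate for NanoLuc in the medium, so luminescence tracks viable cell number. Compound (23 nL, DMSO) added 5 h post-seeding; kinetic reads at 0–40 h, 37 C.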

[14] = A CellTox Green Cytotoxicity Assay to monitor cytotoxicity in HEK293 cells - 24 hour (AID 1224875); note: nearly all actives have a fitted effect of over 45% in size
In short: as §3

[15] = A CellTox Green Cytotoxicity Assay to monitor cytotoxicity in HepG2 cells - 16 hour (AID 1224876); note: nearly all actives have a fitted effect of over 45% in size
In short: (§6)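 Cells and non-lytic dye reagent are dispensed together (600 HepG2 cells/well) and incubated 5 h before DMSO compound transfer. Kinetic fluorescence is then recorded in the same wells during 40 h at 37 C.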

[16] = qHTS RealTime-Glo MT Cell Viability Assay in HepG2 cells - 32 hour (AID 1224877); note: nearly all actives have a fitted effect of over 55% in size
In short: as §1

[17] = A CellTox Green Cytotoxicity Assay to monitor cytotoxicity in HepG2 cells - 24 hour (AID 1224878); note: nearly all actives have a fitted effect of over 45% in size
In short: as §6

[18] = A CellTox Green Cytotoxicity Assay to monitor cytotoxicity in HepG2 cells - 40 hour (AID 1224879); note: nearly all actives have a fitted effect of over 40% in size
In short: as §6

[19] = qHTS RealTime-Glo MT Cell Viability Assay in HEK293 cells - 0 hour (AID 1224880)
In short: as §5

[20] = qHTS assay to identify small molecule antagonists of the estrogen related receptor (ERR) signaling pathway from Tox21 library (AID 1224848); note: nearly all actives have a fitted effect of over 50% in size
In short: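 First, 2,000 ERR cells per well were plated and held 6 h at 37 C/5% CO2. Next, compounds in DMSO were pinned in and left 18 h at 37 C. Finally, ONE-Glo was added and luminescence read after 30 min at room temperature.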
% is set by controls: 0 for no effect and ±100 for the full control effect.

O=C(CCCCl)c1ccc(F)cc1
inactive: Potency [1] | Potency [2] | Potency [3] | Potency [4] | activity change, positive = activation [5] 7.87% [at 42.5 µM] | Potency [6] | Potency [7] | Potency [8] | Potency [9] | Potency [10] | Potency [11] | Potency [12] | max response [13] -0.41% | Potency [14] | Potency [15] | Potency [16] | Potency [17] | Potency [18] | Potency [19]

O=C(Cl)c1ccccc1F
inactive: Potency [1] | Potency [2] | Potency [3] | Potency [4] | Potency [6] | Potency [7] | Potency [8] | Potency [9] | Potency [10] | Potency [11] | Potency [12] | max response [13] -0.0017% | Potency [14] | Potency [15] | Potency [16] | Potency [17] | Potency [18] | Potency [19]

Cc1nn(-c2cc(NS(C)(=O)=O)c(Cl)cc2Cl)c(=O)n1C(F)F
inactive: Potency [1] | Potency [2] | Potency [3] | Potency [4] | Potency [20] | activity change, positive = activation [5] -8.62% | Potency [6] | Potency [7] | Potency [8] | Potency [9] | Potency [10] | Potency [11] | Potency [12] | max response [13] 1.81% | Potency [14] | Potency [15] | Potency [16] | Potency [17] | Potency [18] | Potency [19]

CC(C)=CC1C(C(=O)OC(C#N)c2cccc(Oc3ccccc3)c2)C1(C)C (centres undefined)
inactive: Potency [1] | Potency [2] | Potency [3] | Potency [4] | Potency [20] | activity change, positive = activation [5] -9.74% | Potency [6] | Potency [7] | Potency [8] | Potency [9] | Potency [10] | Potency [11] | Potency [12] | max response [13] -3.44% | Potency [14] | Potency [15] | Potency [16] | Potency [17] | Potency [18] | Potency [19]

O=c1[nH]c(Cl)c(Cl)cc1Cl
inactive: Potency [1] | Potency [2] | Potency [3] | Potency [4] | activity change, positive = activation [5] -28.7% | Potency [6] | Potency [7] | Potency [8] | Potency [9] | Potency [10] | Potency [11] | Potency [12] | max response [13] 0.811% | Potency [14] | Potency [15] | Potency [16] | Potency [17] | Potency [18] | Potency [19]

CCN(CC)CCc1c[nH]c2ccccc12
inactive: Potency [1] | Potency [2] | Potency [3] | Potency [4] | Potency [6] | Potency [7] | Potency [8] | Potency [9] | Potency [10] | Potency [11] | Potency [12] | max response [13] 6.8% | Potency [14] | Potency [15] | Potency [16] | Potency [17] | Potency [18] | Potency [19]
